From PubChem BioAssay AID1850 (Southern Research Specialized Biocontainment Screening …, 2009) come the findings set out here.

Among all 310,000 compounds or so, about 1,000 (0.32%) were called active. The list is a sample of the results. Measured potencies and affinities stand elsewhere. Values without a mark were called inactive. How the calls were made is not given here.

This test is described as follows: Inhibition of PhoP regulon, Salmonella typhi GFP reporter cells, confirmation, 4 h (AID 1850).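 Further: 0% = induced wells with vehicle and 100% = uninduced wells.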 As to conditions: Salmonella Typhi PhoP-promoter GFP reporter, fluorescence, at 50 µM, hits give high values.
As for `Cc1cc(C)n2c(Nc3ccc4c(c3)OCCO4)c(-c3ccccc3)nc2n1`, the inhibition was -10.2%.

`CCCCN1C(=O)C2NN=C(C(=O)OCC)C2C1=O` (stereo not given): the inhibition was 8.14%.

Regarding `Cc1ccc(-n2nc3c(c2NC(=O)c2ccc4c(c2)OCO4)CS(=O)(=O)C3)cc1C`, the inhibition was -5.55%.

As for `COc1ccccc1N1C(=O)c2ccccc2NC1c1cc(OC)c(OC)c(OC)c1` (stereo not given), the inhibition was 2.7%.

As to `CCc1ccccc1NC(=O)C1CCN(C(=O)c2ccc([N+](=O)[O-])cc2)CC1`, the inhibition was -0.4%.

For the molecule `O=C(NCc1ccc(OC(F)(F)F)cc1)C1CC2Cn3c(nc4ccccc43)C2N1Cc1ccccc1` (stereo not given), the inhibition is 2.43%.

`N#Cc1c(-c2ccccc2)cc(-c2ccc(O)cc2)nc1N`: the inhibition is -7.46%.

As to `O=C(COC(=O)c1ccccc1[N+](=O)[O-])NC(=O)c1ccccc1`, the inhibition is -0.26%.

Regarding `CCNC(=O)Cn1c(=O)c(=O)n(Cc2ccccc2)c2ccc(Cl)cc21`, the inhibition is -13.1%.

With `Cc1ccc(CC2CC(=O)N(c3ccc(C)cc3)C2=O)cc1` (stereo not given), the inhibition is 7.02%.

In the case of `CCn1c2ccccc2c2cc(NC(=O)CSc3nnc(-c4ccccc4OC)n3N)ccc21`, the inhibition was -0.4%.

Consider `N=c1c2c(-c3ccccc3)c(-c3ccccc3)n(Cc3ccccc3)c2ncn1CCCn1ccnc1`, for which the inhibition was -3.96%.

Turning to `N=c1c2c(-c3ccccc3)c(-c3ccccc3)n(Cc3ccco3)c2ncn1CCCO`, the inhibition was 12.1%.

Turning to `CCOC(=O)C1=C(CS(=O)(=O)c2ccccc2)NC(=O)NC1c1ccc(OC)c(OC)c1` (stereo not given), the inhibition was -2.15%.

For `Cn1c2c(c(=O)n(C)c1=O)CN(Cc1ccc(F)cc1)CN2`, the inhibition was 7.57%.

Regarding `Fc1ccc(-c2nc3ccccc3[nH]2)cc1`, the inhibition was -1.08%.

On to `c1ccc2[nH]c(-c3ccncc3)nc2c1`, for which the inhibition was 5.01%.

For the molecule `CCCCCC[N+](C)(C)CCSSCC[N+](C)(C)CCCCCC`, the inhibition was 5.58%.

Turning to `C[N+](C)(C)CCCCCCCCCC[N+](C)(C)C`, the inhibition was 8.92%.

Take `C#CC[N+](C)(C)CCCCCCCCCC`: the inhibition was 2.68%.

With `C[N+](C)(C)CCCCCC[N+](C)(C)C`, the inhibition was -25.1%.

As to `CC1CC(=O)Nc2ccccc2N1C(=O)Nc1ccc(F)cc1` (stereo not given), the inhibition was -0.31%.

As for `Cc1ccc(-c2ccc(C(=O)O)o2)cc1Cl`, the inhibition is 6.76%.

Turning to `CCOC(=O)C(=CNc1cc(C)ccc1C)C(=O)OCC`, the inhibition is -9.72%.

For the molecule `CCOC(=O)Cc1csc(NC(=O)c2cnc3scc(C)n3c2=O)n1`, the inhibition is -13.9%.

For the molecule `CN1CCN(C(c2ccccc2)c2ccccc2)CC1`, the inhibition was -1.19%.

`CN1CCN(C(c2ccccc2)c2ccc(Cl)cc2)CC1` (stereo not given): the inhibition is -4.81%.

As to `CN1CCN(CCOc2cccc(Cl)c2)CC1`, the inhibition was 4.36%.

As to `O=C(O)c1cc(S(=O)(=O)N2CCN(C(c3ccccc3)c3ccccc3)CC2)ccc1Cl`, the inhibition is -2.19%.

Turning to `Cc1cc(C)cc(C(=O)NCC(=O)OC(C)C(=O)N(C)c2ccccc2)c1` (stereo not given), the inhibition was -2.85%.

Consider `Cc1nc2sc3c(c2c(=O)[nH]1)CCCCC3`, for which the inhibition was -10.5%.

For `Cc1ccccc1-n1ccnc1SCC(=O)NCc1ccco1`, the inhibition was 1.18%.

For the molecule `O=C(c1ccc(Cl)c(NC2=NC3CS(=O)(=O)CC3S2)c1)N1CCN(c2ccccc2)CC1` (stereo not given), the inhibition was -0.27%.

With `Cc1ccc(OCCn2cc(C#N)c3ccccc32)cc1`, the inhibition was -3.38%.

Take `COc1ccc(F)cc1S(=O)(=O)NC1CC(C)(C)NC(C)(C)C1`: the inhibition is -0.42%.

For `CCOc1cccc2sc(=NC(=O)CCS(=O)(=O)c3ccc(F)cc3)n(C)c12`, the inhibition was -5.1%.

For `O=C(C1CCCN(S(=O)(=O)c2cccc3nonc23)C1)N1CCN(c2cccc(Cl)c2)CC1` (stereo not given), the inhibition is 2.17%.

Take `CCCNC(=O)C1CC(=O)N(c2ccc(OCC)cc2)C1` (stereo not given): the inhibition is -4.98%.

With `Cc1cccc(Nc2nc(NCc3ccco3)nc(N)c2[N+](=O)[O-])c1`, the inhibition is -3.95%.

On to `CSc1nc(NCc2ccco2)c2ccccc2n1`, for which the inhibition was 3.85%.

For `Oc1ccccc1Nc1nc(NCc2ccccc2)c2ccccc2n1`, the inhibition is 2.95%.

Consider `Cc1cccc(Nc2nc(N)c([N+](=O)[O-])c(NCc3ccco3)n2)c1`, for which the inhibition is -6.31%.

Regarding `COc1cccc(-c2nc(NCc3ccco3)c3ccccc3n2)c1O`, the inhibition is -5.74%.

In the case of `Fc1ccccc1-c1nc(NCc2ccco2)c2ccccc2n1`, the inhibition was -5.43%.

On to `Cc1ccccc1Nc1nc(NCc2ccco2)c2ccccc2n1`, for which the inhibition was -14.1%.

Take `COc1ccc(OC)c(Nc2nc(NCc3ccco3)c3ccccc3n2)c1`: the inhibition was -4.32%.

With `COc1ccccc1-c1c(C)nn2c(N3CCC4(CC3)OCCO4)cc(C)nc12`, the inhibition was -2.41%.

Take `O=C(COC(=O)C1CC(=O)N(c2nc(-c3ccccc3)cs2)C1)c1ccccc1` (stereo not given): the inhibition is -9.24%.

Regarding `CC(=O)NC(Cc1ccc(N(CCCl)CCCl)cc1)C(=O)NCC(=O)NCC(=O)O` (stereo not given), the inhibition is 6.1%.

Consider `Cc1nn(CCCC(=O)NCCCN2CCN(C)CC2)c(=O)c2c1sc1ccccc12`, for which the inhibition is 11.5%.

As to `Cc1ccc(S(=O)(=O)NCCC(=O)OCc2ccc([N+](=O)[O-])cc2)cc1C`, the inhibition was -4.36%.

Consider `COC(=O)c1cc2oc(C)cc2n1CC(=O)N1CCCc2ccccc21`, for which the inhibition was -6.03%.

With `O=C(Nc1ccn(Cc2c(F)c(F)c(F)c(F)c2F)n1)c1cccc(Cn2cc([N+](=O)[O-])cn2)c1`, the inhibition is -7.4%.

With `CCc1cccc(C)c1NC(=O)c1cccnc1`, the inhibition was -4.39%.

For `O=C1C(Cl)=C(NCCN2CCCCC2)C(=O)c2ccccc21`, the inhibition is -2.93%.

Consider `Cc1ccc(Nc2nc(NCc3ccco3)c3ccccc3n2)cc1`, for which the inhibition is 5.88%.

Consider `Nc1nc(Nc2ccccc2)nc(NCc2ccco2)c1[N+](=O)[O-]`, for which the inhibition was 3.06%.

Regarding `O=C(OCC(=O)N(Cc1ccccc1)Cc1ccccc1)c1ccccc1NCCO`, the inhibition was -4.63%.

For the molecule `CSc1nc2c(c(=O)[nH]1)C(c1ccc(C(F)(F)F)cc1)CC(=O)N2` (stereo not given), the inhibition is 6.77%.

`CNc1oc(-c2cccs2)nc1S(=O)(=O)c1ccccc1`: the inhibition was -10%.

One may read the inhibition as the relative decrease from the control value, in per cent.
